Test results published in the antibiotic and cytotoxicity screens of Wong et al. (2023).
Out of some 39,000 compounds screened, about 1,500 (3.8%) were called active. The full list was thinned out, with actives kept by preference.

tested on: HSkMC (human skeletal muscle cells); assay: cytotoxicity call (relative viability < 0.9); settings: 10 µM

Q: With O=C1[O][SbH]23[O]C(=O)C([O]2)C2[O][SbH]4([O]C(=O)C([O]4)C1[O]3)[O]C2=O as the molecule, how does the cytotoxicity call read?
A: Its cytotoxicity call is “inactive”.

Q: Which cytotoxicity call does the source give for O=C1CO[C@]2(CNCCOC2)CN1CC1CC1 here?
A: The cytotoxicity call was “inactive”.

Q: For CC(=O)OC1CC2(C)C(c3ccoc3)CC3OC32C2(C)C(=O)C(O)=C3C(C)(C)C(=O)C=CC3(C)C12 (configuration not stated), which cytotoxicity call is on record?
A: Its cytotoxicity call is “active”.

Q: With CCC(N)C(O)c1ccc(O)c(O)c1.Cl (configuration not stated) as the molecule, how does the cytotoxicity call read?
A: Its cytotoxicity call is “inactive”.

Q: With O=C1C[C@@H](CO)CN1 as the molecule, how does the cytotoxicity call read?
A: The cytotoxicity call was “inactive”.

Q: How did the cytotoxicity call turn out when CCC(C(=O)[O-])C1CCC(C)C(C(C)C(O)C(C)C(=O)C(CC)C2OC3(C=CC(O)C4(CCC(C)(C5CCC(O)(CC)C(C)O5)O4)O3)C(C)CC2C)O1.[Na+] (configuration not stated) was run?
A: The cytotoxicity call was “inactive”.

Q: For CCC(=O)CCCCC[C@@H]1NC(=O)[C@H]2CCCCN2C(=O)[C@H]([C@H](C)CC)NC(=O)[C@H](Cc2cn(OC)c3ccccc23)NC1=O, which cytotoxicity call is on record?
A: Its cytotoxicity call is “active”.

Q: With CCCCCCCCCc1ccc(O)cc1 as the molecule, how does the cytotoxicity call read?
A: The cytotoxicity call was “active”.

Q: Which cytotoxicity call does the source give for NCCc1nccs1 here?
A: The cytotoxicity call was “inactive”.

Q: How did the cytotoxicity call turn out when COc1ccccc1C1(N)CC1 was run?
A: Its cytotoxicity call is “inactive”.

Q: Which cytotoxicity call does the source give for Cc1cnc(C(=O)N2C[C@H]3CNC[C@H]3C2)cn1 here?
A: Its cytotoxicity call is “inactive”.

Q: With CC12CCC3C(CCC4(O)CC(O)CCC34C=O)C1(O)CCC2C1=CC(=O)OC1 (configuration not stated) as the molecule, how does the cytotoxicity call read?
A: The cytotoxicity call was “active”.

Q: For COC(=O)C[C@H]1CC[C@H]2NC[C@H](O)COC[C@@H]2O1, which cytotoxicity call is on record?
A: Its cytotoxicity call is “inactive”.

Q: For O=[As]O[As]=O (configuration not stated), which cytotoxicity call is on record?
A: The cytotoxicity call was “inactive”.

Q: Which cytotoxicity call does the source give for CC(=O)OC(C)(C)/C=C/C(=O)C(C)(O)[C@H]1[C@H](O)C[C@@]2(C)[C@H]3CC=C4[C@@H](C[C@H](O)C(=O)C4(C)C)[C@]3(C)C(=O)C[C@]12C (some centres not stated) here?
A: The cytotoxicity call was “inactive”.

Q: With CCCCCC1C(=O)OC(C)C(NC(=O)c2cccc(NC=O)c2O)C(=O)OC(C)C1OC(=O)CC(C)C (configuration not stated) [ANTIMYCIN A (A1 shown) ] as the molecule, how does the cytotoxicity call read?
A: The cytotoxicity call was “inactive”.

Q: For [N-]=[N+]=NCc1ccccc1C[C@]1(C(=O)N2CCOCC2)N=C(c2ccc(OCCCO)cc2)O[C@H]1c1ccccc1N=[N+]=[N-], which cytotoxicity call is on record?
A: The cytotoxicity call was “inactive”.

Q: CC(=O)OCC1=C(C(=O)[O-])N2C(=O)C(NC(=O)CCCC(N)C(=O)[O-])C2SC1.[Zn+2] (configuration not stated) was tested. Which cytotoxicity call did it give?
A: The cytotoxicity call was “inactive”.

Q: Which cytotoxicity call does the source give for COC(=O)[C@@H]1[C@@H](CO)[C@@H]2Cn3c(ccc(C4=CCCC4)c3=O)[C@H]1N2S(=O)(=O)c1cn(C)cn1 here?
A: The cytotoxicity call was “inactive”.

Q: With CN(C)C(=O)CCC(=O)N1C[C@H]2C[C@@H]1CN2 as the molecule, how does the cytotoxicity call read?
A: The cytotoxicity call was “inactive”.

Q: Cn1ncnc2c(=O)n(C)c(=O)nc1-2 was tested. Which cytotoxicity call did it give?
A: Its cytotoxicity call is “active”.

Q: How did the cytotoxicity call turn out when O=C1C=C2C(=CCO[C@@H]2O)O1 was run?
A: The cytotoxicity call was “inactive”.

Q: Which cytotoxicity call does the source give for N#C[C@H](O[C@@H]1O[C@H](CO[C@@H]2O[C@H](CO)[C@@H](O)[C@H](O)[C@H]2O)[C@@H](O)[C@H](O)[C@H]1O)c1ccccc1 here?
A: The cytotoxicity call was “inactive”.

Q: For CC(=O)OCC1=C(C(=O)O)N2C(=O)[C@@H](NC(=O)CCC[C@@H](N)C(=O)O)[C@@H]2SC1, which cytotoxicity call is on record?
A: The cytotoxicity call was “inactive”.

Q: CCOCC(=O)N[C@H]1CCSC1=O was tested. Which cytotoxicity call did it give?
A: Its cytotoxicity call is “inactive”.

Q: How did the cytotoxicity call turn out when Clc1ccc(C(c2ccc(Cl)cc2)C(Cl)(Cl)Cl)cc1 was run?
A: Its cytotoxicity call is “inactive”.

Q: With CCC[C@@H](CN)c1ccc(F)cc1 as the molecule, how does the cytotoxicity call read?
A: The cytotoxicity call was “inactive”.

Q: With COc1ccc(OC)c(C(O)C(C)N)c1.Cl (configuration not stated) as the molecule, how does the cytotoxicity call read?
A: The cytotoxicity call was “inactive”.

Q: How did the cytotoxicity call turn out when CC(C)[C@@H]1NC[C@@H]2CCCN2C1=O was run?
A: The cytotoxicity call was “inactive”.

Q: How did the cytotoxicity call turn out when C[C@H](CO)N1C[C@H](C)[C@@H](CN(C)C(=O)Oc2cccc3ccccc23)OCc2cn(nn2)CCCC1=O was run?
A: The cytotoxicity call was “inactive”.

Q: How did the cytotoxicity call turn out when O=C1[O][SbH]23[O]C(=O)[C@H]([O]2)[C@H]2[O][SbH]4([O]C(=O)[C@H]([O]4)[C@H]1[O]3)[O]C2=O was run?
A: Its cytotoxicity call is “active”.

Q: O=C(O)C=CC(=O)O.c1ccc2nc(N3CCNCC3)ccc2c1 was tested. Which cytotoxicity call did it give?
A: Its cytotoxicity call is “inactive”.

Q: With Cc1ccc(OC(=O)N(C)C[C@@H]2OCc3ccccc3-c3c(n(C)c4ccccc34)C(=O)N([C@@H](C)CO)C[C@H]2C)cc1 as the molecule, how does the cytotoxicity call read?
A: The cytotoxicity call was “inactive”.

Q: For NC[C@H]1CCCc2ccc(Cl)cc21, which cytotoxicity call is on record?
A: The cytotoxicity call was “inactive”.

Q: C[C@@H]1O[C@@H](O[C@@H]2C[C@@H](O)[C@]3(CO)[C@H]4[C@H](O)C[C@]5(C)[C@@H](C6=CC(=O)OC6)CC[C@]5(O)[C@@H]4CC[C@]3(O)C2)[C@H](O)[C@H](O)[C@H]1O was tested. Which cytotoxicity call did it give?
A: The cytotoxicity call was “active”.

Q: How did the cytotoxicity call turn out when C=C(CCCCCCCCCCCCCCCC)OOC[C@@H](COP(=O)(ON)O[C@@H]1[C@H](O)[C@H](O)[C@@H](OP(=O)(O)ON)[C@H](OP(=O)(O)ON)[C@H]1O)OOC(=C)CC/C=C/C/C=C/C/C=C/C/C=C/CCCCC (some centres not stated) was run?
A: The cytotoxicity call was “inactive”.

Q: With N[C@H]1C[C@H]1c1ccccc1 as the molecule, how does the cytotoxicity call read?
A: Its cytotoxicity call is “inactive”.

Q: For O=C1CC2OCC=C3CN4CCC56c7ccccc7N1C5C2C3CC46.O=S(=O)(O)O (configuration not stated), which cytotoxicity call is on record?
A: Its cytotoxicity call is “inactive”.

Q: For CC12CCC3C(CC=C4CC(O)CCC43C)C1CCC2=O (configuration not stated), which cytotoxicity call is on record?
A: Its cytotoxicity call is “inactive”.

Q: For COc1cc2c(cc1OC)C1C(=O)c3ccc4c(c3OC1CO2)CC(C(C)C)O4 (configuration not stated), which cytotoxicity call is on record?
A: Its cytotoxicity call is “inactive”.

Q: How did the cytotoxicity call turn out when CC(C)(C)NCC(O)c1ccccc1Cl.Cl (configuration not stated) was run?
A: The cytotoxicity call was “inactive”.

Q: Which cytotoxicity call does the source give for O=C(NC(=O)c1c(F)cccc1F)Nc1cc(Cl)c(OC(F)(F)[C@@H](F)C(F)(F)F)cc1Cl here?
A: Its cytotoxicity call is “active”.
